Rows were chosen to be rich in hits. Some 3.5% of all compounds tested hit in one or more screens of this group.
Bead autofluor – compound fluorescence in toxin protease inhibitor counterscreen; fluorescence intensity (no concentration beside the values); compound autofluorescence counterscreen, microsphere flow cytometry; stronger effect = higher value; actives 3.1% (n = 360,000); in the data active = fluorescence intensity above about 16000; inconclusive = no clear call, values can overlap the other calls
Anthrax LF prot – inhibitors of Bacillus anthracis lethal factor protease; multiplex microsphere protease cleavage assay, LF; actives 0.12% (n = 360,000); AID 588501; inhibition, % at 10 µM; note: plate controls were buffer without enzyme for full effect and enzyme alone for no effect
BoNT A protease – blocks Botulinum neurotoxin A light chain protease | multiplex microsphere protease substrate cleavage, flow cytometry | inhibition, % at 10 µM | actives 0.17% (n = 360,000) | AID 588499; note: plate controls were buffer without enzyme for full effect and enzyme alone for no effect
BoNT F protease – BoNT F light chain protease inhibition; Multiplex microsphere protease cleavage assay, flow cytometry; inhibition, % at 10 µM; actives 0.22% (n = 360,000); AID 588497; in the data active = inhibition above about 35%, passing the limit was not always enough; inconclusive = no clear call, values can overlap the other calls; note: plate controls were buffer without enzyme for full effect and enzyme alone for no effect
Active calls of the source: *. Cut-off read from the data, not from the text of the source, unless noted: active = inhibition above about 30%; inconclusive = no clear call, values can overlap the other calls; inactive = below that.

For CCN(CC)S(=O)(=O)c1cccc(C(=O)NC2CCCCC2)c1 the results were Bead autofluor 21448*, Anthrax LF prot 1, BoNT A protease inconclusive and BoNT F protease -1.
Cc1ccc(C2/C(=C(/O)c3cnn(-c4ccccc4)c3C)C(=O)C(=O)N2CCN2CCOCC2)o1 (stereo not drawn) was read as Bead autofluor 2739, Anthrax LF prot -1, BoNT A protease 0 and BoNT F protease 4.
`O=C(Nc1ccc(-c2nc3cc(NC(=O)c4cccs4)ccc3o2)cc1)c1cccs1` gave Bead autofluor 22139*, Anthrax LF prot -1, BoNT A protease -6 and BoNT F protease -4.
C=CCn1c(N)c(C(=O)NC2CCCCC2)sc1=S was read as Bead autofluor 23947*, Anthrax LF prot 0, BoNT A protease -1 and BoNT F protease -2.
Cc1cc(NC(=O)c2cccc(Oc3ccccc3)c2)n[nH]1 was read as Bead autofluor 4261, Anthrax LF prot -4, BoNT A protease -1 and BoNT F protease -8.
CCCCNCCOCCSc1ccc(Cl)cc1 was read as Bead autofluor 21188*, Anthrax LF prot -3, BoNT A protease -1 and BoNT F protease -9.
Screening O=C(Nc1cccnc1)c1ccc2c(c1)C(=O)N(Cc1cccnc1)C2=O returned Bead autofluor 23004*, Anthrax LF prot -1, BoNT A protease 0 and BoNT F protease -2.
Screening CCOC(=O)c1cnc2c(cnn2C)c1NCCC(O)C(F)(F)F (stereo not drawn) returned Bead autofluor 21233*, Anthrax LF prot -2, BoNT A protease 3 and BoNT F protease 4.
`O=C(CCC(=O)c1ccc(F)cc1)Nc1cccc(S(=O)(=O)Nc2cccc(Cl)c2)c1` gave Bead autofluor 2061, Anthrax LF prot 0, BoNT A protease 1 and BoNT F protease 6.
For CCOCCCn1c(=S)[nH]c2cc(C(=O)NCCOC)ccc2c1=O the results were Bead autofluor 19971*, Anthrax LF prot -2, BoNT A protease 2 and BoNT F protease 1.
For COc1ccc(Cl)cc1NC(=O)CN1C(=O)C(=O)N(C2CCCC2)C1=O the results were Bead autofluor 2812, Anthrax LF prot -1, BoNT A protease 0 and BoNT F protease 1.
For COc1ccccc1NC(=O)CC1C(=O)NCCN1C(=O)Nc1ccccc1 (stereo not drawn) the results were Bead autofluor 21334*, Anthrax LF prot 3, BoNT A protease 3 and BoNT F protease 5.
For N#CCSc1ccsc1C(=O)Nc1ccc(F)cc1 the results were Bead autofluor 16375*, Anthrax LF prot -2, BoNT A protease 0 and BoNT F protease -5.
`Cn1c(=O)c2c(nc(CN3CCN(C(=O)c4ccco4)CC3)n2Cc2ccc(Cl)cc2)n(C)c1=O` gave Bead autofluor 18363*, Anthrax LF prot -5, BoNT A protease 4 and BoNT F protease 3.
`CN(C)C(=O)N1CCCC(C(=O)NCCc2ccccc2)C1` (stereo not drawn) gave Bead autofluor 24323*, Anthrax LF prot -4, BoNT A protease -6 and BoNT F protease -7.
`Cc1ccc2nc(SCC(=O)NCc3ccc4c(c3)OCO4)nc(=O)n2c1` gave Bead autofluor 5641, Anthrax LF prot 1, BoNT A protease 4 and BoNT F protease 14.
For O=C(CSc1nnc(-c2cccs2)n1-c1ccccc1)N1CCOCC1 the results were Bead autofluor 4043, Anthrax LF prot -2, BoNT A protease 0 and BoNT F protease 9.
For Cc1ccc(-c2nc3ccc(Br)cn3c2Cc2ccsc2)cc1 the results were Bead autofluor 5688, Anthrax LF prot 10, BoNT A protease 19 and BoNT F protease -20.
O=C(c1ccccc1)N1CCCC(C(=O)N2CCCCC2)C1 (stereo not drawn) was read as Bead autofluor 4798, Anthrax LF prot 0, BoNT A protease 1 and BoNT F protease 6.
COC(=O)c1cccc(NC(=O)C2COc3ccccc3O2)c1 (stereo not drawn) was read as Bead autofluor 4817, Anthrax LF prot -2, BoNT A protease -1 and BoNT F protease -17.
For CS(=O)(=O)N(Cc1ccco1)Cc1ccccc1Cl the results were Bead autofluor 20334*, Anthrax LF prot 1, BoNT A protease inconclusive and BoNT F protease -1.
CCCCC(=NCCO)C1=C(O)C(C(=O)OC)C(C)(C)CC1=O (stereo not drawn) was read as Bead autofluor 2421, Anthrax LF prot -3, BoNT A protease 0 and BoNT F protease -4.
`C=C(C)CSc1nnc2n(C)c(=O)c3c4c(sc3n12)CCC4` gave Bead autofluor 9500, Anthrax LF prot -4, BoNT A protease 1 and BoNT F protease 10.
O=C1CC(C(=O)N2CCN(c3ccccc3O)CC2)CN1Cc1ccccc1 (stereo not drawn) was read as Bead autofluor inconclusive, Anthrax LF prot 0, BoNT A protease 1 and BoNT F protease -5.
`CC1(C)CC(=O)C=C(c2ccc(Oc3ccccc3)cc2)C1=O` gave Bead autofluor 3621, Anthrax LF prot 4, BoNT A protease 2 and BoNT F protease -1.
For CCCCCCCCn1c(N2CCN(c3cccc(Cl)c3)CC2)nc2c1c(=O)[nH]c(=O)n2C the results were Bead autofluor 9367, Anthrax LF prot 5, BoNT A protease 0 and BoNT F protease 0.
`N#Cc1ccccc1Cn1c(-c2cscn2)nc2ccccc21` gave Bead autofluor 22811*, Anthrax LF prot -1, BoNT A protease inconclusive and BoNT F protease -3.
`COC(=O)C1=C(C)OC(N)=C(C#N)C1c1cc(OC)c(OCC(N)=O)cc1Cl` (stereo not drawn) gave Bead autofluor 23456*, Anthrax LF prot 1, BoNT A protease inconclusive and BoNT F protease -4.
Screening O=C1N=c2ccccc2=C1c1sc(=S)n(NC(=O)c2cccc(O)c2)c1O returned Bead autofluor 4228, Anthrax LF prot -3, BoNT A protease 2 and BoNT F protease 1.
For CCC1=Nc2cc(C(=O)NCCCN3CCN(C)CC3)ccc2Sc2ccccc21 the results were Bead autofluor 5790, Anthrax LF prot 0, BoNT A protease -1 and BoNT F protease -6.
Screening CCC(C)NCC(=O)Nc1sc2c(c1C(N)=O)CCC2 (stereo not drawn) returned Bead autofluor 3734, Anthrax LF prot 1, BoNT A protease 2 and BoNT F protease 13.
Screening COc1ccc(CN(Cc2cc3cc(C)ccc3[nH]c2=O)C(=O)N(C)C)cc1 returned Bead autofluor 4427, Anthrax LF prot 2, BoNT A protease 0 and BoNT F protease 12.
`CCOC(=O)n1c(=O)n(Cc2ccccc2C)c2ccccc21` gave Bead autofluor 3998, Anthrax LF prot -3, BoNT A protease -2 and BoNT F protease -8.
`Cc1cc(C(=O)NC2=NCCS2)cs1` gave Bead autofluor 22079*, Anthrax LF prot 0, BoNT A protease inconclusive and BoNT F protease -10.
CCCCn1c(SCC(=O)Nc2nnc(CC)s2)nc2ccccc2c1=O was read as Bead autofluor 22336*, Anthrax LF prot 0, BoNT A protease inconclusive and BoNT F protease 1.
Nc1ccccc1NC(=O)NC(=O)c1ccccc1 was read as Bead autofluor 3085, Anthrax LF prot -5, BoNT A protease 0 and BoNT F protease 15.
